# STK33 inh: human STK33 kinase inhibition. Q9BYT3. ADP-Glo luminescence, MBP substrate. inhibition, % at 12.5 µM. 0.44% of 27,000 active. AID 2322; in the data active = inhibition above about 20%; inconclusive = no clear call, values can overlap the other calls
# Target sequence (Q9BYT3 whole entry, looked up): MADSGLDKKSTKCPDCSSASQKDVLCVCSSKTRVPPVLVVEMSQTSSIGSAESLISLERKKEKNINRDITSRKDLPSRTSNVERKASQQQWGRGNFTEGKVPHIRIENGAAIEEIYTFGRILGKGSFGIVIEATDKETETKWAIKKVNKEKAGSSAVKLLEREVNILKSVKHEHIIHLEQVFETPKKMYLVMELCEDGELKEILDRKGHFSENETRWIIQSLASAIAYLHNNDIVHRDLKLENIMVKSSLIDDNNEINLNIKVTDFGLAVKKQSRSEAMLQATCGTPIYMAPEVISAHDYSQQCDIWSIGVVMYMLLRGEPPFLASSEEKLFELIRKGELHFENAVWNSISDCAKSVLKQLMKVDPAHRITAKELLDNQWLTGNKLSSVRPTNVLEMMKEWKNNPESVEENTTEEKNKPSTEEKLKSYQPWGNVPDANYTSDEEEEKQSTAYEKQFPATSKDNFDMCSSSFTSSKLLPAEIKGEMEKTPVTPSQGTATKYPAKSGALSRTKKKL
# PD-1 reverse act: reversal of PD-1 mediated T-cell inhibition; primary human CD4 T cells, PD-L1 beads, CellTiter-Glo 96 h; activation, % (test concentration not listed); 29,000 tested, under 10 active; AID 2316; call rule not given here;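 also: 0% = median vehicle wells and 100% = positive control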
# NOMO-1 viab: STK33 inhibitor candidate reducing NOMO-1 cell viability. inhibition, % (no concentration beside the values). 7.5% of 37,000 active. NOMO-1 AML viability, CellTiter-Glo luminescence, 72 h. AID 2330; in the data active = inhibition above about 80%; inconclusive = no clear call, values can overlap the other calls
# * marks the source's active call; other numbers are inactive results; ? = inconclusive; . = not tested or not shown. The sample as a whole holds a higher share of hits than the screen did.
SMILES,STK33 inh,PD-1 reverse act,NOMO-1 viab
CCc1cc(O)c(C)c(O)c1C=O,-5,.,.
C[C@@H]1CN([C@@H](C)CO)C(=O)c2cc(NC(=O)NC3CCCCC3)ccc2O[C@@H]1CN(C)Cc1ccc(C(=O)Nc2ccccc2N)cc1,.,-3,107*
COc1ccc(OC)c(S(=O)(=O)N(C)CC(=O)Nc2ccc(C(F)(F)F)cc2)c1,-2,0,10
C[C@H](CO)N1C[C@H](C)[C@@H](CN(C)Cc2ccc(Cl)c(Cl)c2)Oc2c(NC(=O)Nc3ccc(F)cc3)cccc2C1=O,.,-3,99*
Cc1csc2sc(C=NCc3cccs3)c(C)c12,.,-4,122*
COc1cccc([C@H]2C(C#N)=C(N)C(C#N)(C#N)C3=CCC(C)C[C@@H]32)c1 (stereo partly specified),.,-3,127*
C[C@@H]1CN([C@H](C)CO)C(=O)c2cccc(NS(=O)(=O)c3ccc(Cl)cc3)c2O[C@@H]1CN(C)C(=O)Nc1ccc(C(F)(F)F)cc1,.,-2,38
CCN1/C(=C\C(=S)Nc2ccccc2)Sc2ccccc21,.,0,44
Cc1ccc(S(=O)(=O)Nc2ccc3c(c2)C(=O)N([C@H](C)CO)C[C@H](C)[C@H](CN(C)S(=O)(=O)c2ccccc2)OCCCC[C@@H](C)O3)cc1,1,-7,91*
CN(CC(=O)Nc1ccccc1Sc1ccccc1)S(=O)(=O)c1ccc(F)cc1,1,-1,56
C=CC(C)(O)CC/C=C(\C)CCC(O)C(C)(C)O (stereo unspecified),-4,1,11
COC(=O)C(Cc1c[nH]c2ccccc12)NS(=O)(=O)c1ccc(CNC(=O)c2ccccc2)s1 (stereo unspecified),.,0,115*
C[C@H]1CN([C@@H](C)CO)C(=O)c2cccc(NC(=O)Nc3ccc(F)cc3)c2O[C@@H]1CN(C)Cc1ccc(C(=O)O)cc1,.,.,-9
CCc1nc2c(cnn2-c2ccccc2)c(=O)n1CCc1ccccc1,.,-1,113*
OCCN(Cc1ccccc1)c1ncnc2c1sc1nc(N3CCOCC3)c3c(c12)CCCC3,-2,-5,20
C[C@H](CO)N1C[C@H](C)[C@H](CN(C)Cc2ccc(Cl)c(Cl)c2)Oc2ccc(NC(=O)Nc3ccc(C(F)(F)F)cc3)cc2C1=O,.,0,125*
CCOC(=O)c1cnc(S/C=C/C(=O)c2ccc(C)cc2)nc1N,2,-48,120*
Cc1ccc(N(CC(O)Cn2c3ccccc3c3ccccc32)S(C)(=O)=O)cc1 (stereo unspecified),-1,-4,44
COc1ccc(OC)c(NC(=O)Cn2cc(C(=O)C3CCCCC3)c3ccccc32)c1,-1,-3,14
CC1OC(O[C@H]2CC[C@@]3(C)C(CC[C@]4(C)C3CC=C3C5CC(C)(C)CC[C@]5(C(=O)OC5OC(CO)C(OC6OC(CO)C(O)C(O)C6O)C(O)C5O)CC[C@]34C)C2(C)C)C(O)C(O)C1OC1OCC(O)(COC2OCC(O)C(OC3OCC(OC4OCC(O)(CO)C4O)C(O)C3O)C2O)C1O (stereo partly specified),-4,0,14
C[C@@H]1CN([C@H](C)CO)C(=O)c2cccc(NC(=O)c3ccc(-c4nccs4)cc3)c2O[C@H]1CN(C)Cc1ccc(C(=O)O)cc1,.,-3,12
COc1ccc(OC)c(S(=O)(=O)c2ccc(Br)cc2)c1,.,1,25
C[C@H]1CN([C@@H](C)CO)C(=O)c2cccc(NC(=O)C3CCCCC3)c2O[C@H]1CN(C)Cc1ccc(Cl)c(Cl)c1,.,-2,49
Cc1ccc(S(=O)(=O)N(C)C[C@H]2Oc3c(NC(=O)c4nc5ccccc5s4)cccc3C(=O)N([C@@H](C)CO)C[C@@H]2C)cc1,.,.,68
Cn1c(SCC(=O)Nc2ccccc2C(F)(F)F)nnc1-c1ccc(NC(=O)c2ccc(F)cc2)cc1,0,3,21
SMILES,STK33 inh,PD-1 reverse act,NOMO-1 viab
CC(C)(C)C1CCc2c(sc3nc(-c4cccs4)oc(=O)c23)C1 (stereo unspecified),.,-1,108*
C[C@@H]1CN([C@@H](C)CO)C(=O)c2cccc(NC(=O)C3CCCCC3)c2O[C@@H]1CN(C)Cc1ccc(Oc2ccccc2)cc1,.,-3,46
CCOC(=O)c1c(C2COc3ccccc3O2)csc1NC(=S)Nc1ccccc1 (stereo unspecified),-5,.,-2
C=CC[C@@]1(C(=O)NCc2ccccc2)N=C(c2ccc(OCCCO)cc2)O[C@@H]1c1ccccc1,0,.,.
C[C@@H]1CCCCO[C@@H](CN(C)Cc2ccc(C(=O)Nc3ccccc3N)cc2)[C@@H](C)CN([C@H](C)CO)C(=O)c2cc(NC(=O)c3ccccc3)ccc2O1,.,-2,141*
COc1ccc(OC)c(NC(=O)c2ccc(Cl)c(S(=O)(=O)Nc3ccc(C)cc3)c2)c1,-1,-2,93*
CSC1=C(C#N)C(=O)NC(c2ccc(Cl)cc2)S1 (stereo unspecified),.,-4,116*
Cc1ccc(S(=O)(=O)Nc2cccc3c2O[C@@H](CN(C)Cc2ccc(Oc4ccccc4)cc2)[C@H](C)CN([C@@H](C)CO)C3=O)cc1,.,.,42
COc1ccc(NC(=O)Nc2cccc3c2O[C@@H](CN(C)Cc2ccc(C(=O)O)cc2)[C@@H](C)CN([C@H](C)CO)C3=O)cc1,.,2,18
COc1ccc(OC)c(NC(=O)COc2ccc(C(=O)Nc3ccc(Cl)cc3)cc2)c1,1,.,8
CC(=O)c1ccc(NC(=O)CSc2nnc3n(-c4ccccc4)c(=O)c4c5c(sc4n23)COC(C)(C)C5)cc1,3,.,-28
C[C@@H]1CCCCO[C@@H](CN(C)CC2CCCCC2)[C@@H](C)CN([C@H](C)CO)C(=O)c2cc(NC(=O)Nc3ccccc3)ccc2O1,0,0,122*
CS(=O)(=O)N(CC(=O)Nc1ccc2c(c1)OCCO2)c1cccc(F)c1,0,1,12

# Screening data as filed in PubChem BioAssay.
